The text below walks through data of PubChem BioAssay (Tox21).

The target in assay [1] is Thyrotropin receptor (Homo sapiens) (UniProt P16473). Kind of assay: qHTS assay to identify small molecule antagonists of the thyroid stimulating hormone receptor (TSHR) signaling pathway (AID 1259385; calls by dose curve; further: nearly all actives have a fitted effect of over 20% in size). Summed up:
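TSHR-HEK293 cells (800/well) plated 18 h, then compounds with Ro20-1724 and TSH at 1.5 ng/mL final, 30 min at room temperature. cAMP quantified by HTRF (cAMP-d2/anti-cAMP-cryptate, 1 h); 15 concentrations in triplicate.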

The nature of assay [2]: qHTS assay to identify small molecule agonists of the estrogen receptor alpha (ER-alpha) signaling pathway in the presence of an antagonist - cell viability counter screen (AID 1259386).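 Further: cells exposed to compounds for 22 h at 37 °C before the viability read; nearly all actives have a fitted effect of over 30% in size.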 Further: potency means the concentration at half of the fitted maximal effect. On activity change, negative = cytotoxicity: series mostly up to about 92 µM. The essentials: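 ICI-182,780 at 10.0nM final accompanies the compound titration (15 concentrations, 22hr, 37C) on VM7Luc4E2 cells. The CellTiter-Fluor fluorescence readout runs in the same wells as the luciferase assay.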
(In general: Quantitative high-throughput screening tests each substance at several concentrations.)

Assay [3] addresses Progesterone receptor (Homo sapiens) (UniProt P06401). Kind of assay: qHTS assay to identify small molecule agonists of the progesterone receptor (PR) signaling pathway (AID 1346784; calls by dose curve; further: nearly all actives have a fitted effect of over 30% in size). The essentials: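 Beta-lactamase reporter read-out: after 16 hr compound treatment at 37C and a further 2 hr at room temperature with LiveBLAzer B/G FRET substrate, fluorescence was measured in PR-UAS-bla HEK 293T cells grown in 2% charcoal-stripped serum.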

For assay [4] the target is unchanged. Kind of assay: qHTS assay to identify small molecule antagonists of the progesterone receptor (PR) signaling pathway (AID 1346795; active means well fitted inhibition curve with a large enough effect in the signal ratio in the repeat runs, not every such curve was filed as active; the % refers to the signal ratio). The essentials: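 Read-out is fluorescence from the LiveBLAzer B/G FRET substrate, cleaved by a UAS-controlled beta-lactamase in PR-UAS-bla HEK293T cells after 16 hr exposure to compound plus 1 nM promegestone (final), followed by 2 hr at room temperature.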

A short description of assay [5]: qHTS assay to identify small molecule antagonists of the progesterone receptor (PR) signaling pathway - cell viability counter screen (AID 1346798).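 Further: HEK293T PR-UAS-bla cells stimulated with the agonist R5020; series mostly up to about 92 µM; nearly all actives have a fitted effect of over 50% in size.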 Summed up:
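HEK293T PR-UAS-bla, 2% charcoal-stripped FBS; 4 hr pre-plate; cpd + R5020, 16 h 37C; LiveBLAzer read first; then CellTiter-Glo 30 min RT, luminescence.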

Assay [6] can be described thus: qHTS assay to identify small molecule agonists of the TGF-beta/Smad signaling pathway - cell viability counter screen (AID 1346829). Further: top concentration of the series differs between compounds; nearly all actives have a fitted effect of over 45% in size. Summed up:
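Here the cytotoxicity of library compounds is measured in SBE-bla HEK 293T cells treated for 5 hr, using CellTiter-Glo added to wells already read for the beta-lactamase reporter.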

Assay [7] is described as follows: qHTS assay to identify small molecule agonists of the TGF-beta/Smad signaling pathway (AID 1346859; active means well fitted activation curve with a large enough effect in the signal ratio in the repeat runs, not every such curve was filed as active; the % refers to the signal ratio; further: series mostly up to about 77 µM). Summed up:
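SBE-bla HEK 293T, 4,000 cells/well, plated o/n; cpd in DMSO, 5 hr, 37 C/5% CO2; B/G FRET substrate 2 hr RT; ex 405, em 460/530 nm.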

Assay [8] in a line: Human pregnane X receptor (PXR) small molecule agonists, qHTS cell viability counter screen (AID 1346977). Further: nearly all actives have a fitted effect of over 50% in size. Summed up: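 PXR-Luc HepG2, 2,000 cells/well, 5% charcoal-stripped FBS; 5hr settle; cpd 24hr, 37C/5% CO2; CellTiter-Fluor at 23hr, read 1hr later (fluorescence).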
Assay [9] is described as follows: Caspase-3/7 induction in HepG2 cells by small molecules, qHTS assay (AID 1346978). Further: nearly all actives have a fitted effect of over 15% in size. The essentials: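 Wild-type HepG2 cells, 2,000/well, settled 5 hr at 37 C and 5% CO2, then compound-treated for 17 hr; caspase-3/7 activity read by luminescent Caspase-Glo 3/7 after 30 min at room temperature.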
Assay [10] in a line: Caspase-3/7 induction in CHO-K1 cells by small molecules, qHTS cell viability counter screen (AID 1346979). Further: nearly all actives have a fitted effect of over 35% in size. Summed up: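 Cells (CHO-K1, wild type) are plated at 1,500 per well and incubated 5hr. Test compounds in DMSO are then pinned in, followed by 16hr at 37C and 5% CO2. Viability is read by CellTiter-Fluor fluorescence after 1hr.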
Assay [11] in a line: Caspase-3/7 induction in CHO-K1 cells by small molecules, qHTS assay (AID 1346980). Further: nearly all actives have a fitted effect of over 15% in size. Summed up: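 Wild-type CHO-K1 cells exposed to compounds for 17hr at 37 C, 5% CO2. Caspase-3/7 activity then measured by Caspase-Glo 3/7 luminescence after 30min at room temperature.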
Assay [12] deals with Nuclear receptor subfamily 1 group I member 2 (Rattus norvegicus) (UniProt Q9R1A7). Kind of assay: Rat pregnane X receptor (rPXR) activation by small molecules, qHTS assay (AID 1346983). Further: nearly all actives have a fitted effect of over 20% in size. Particulars: rPXR luciferase reporter cells, One-Glo luminescence, 24 h; hits give high values. Summed up: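 Cell-based rPXR activation assay: rPXR cells, 2,000 per well, rested 5hr at 37 C, then exposed to compounds in DMSO for 24 hr at 37 C. Luciferase activity read by One-Glo luminescence after 30 min at room temperature.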

The target of assay [13] is Nuclear receptor subfamily 1 group I member 2 (Homo sapiens) (UniProt O75469). Kind of assay: CYP3A4 induction through human pregnane X receptor (PXR) by small molecules, qHTS assay (AID 1346984). Further: nearly all actives have a fitted effect of over 40% in size. The essentials: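 qHTS, concentration-response format: HepG2 DPX-2 line, PXR/CYP3A4-luc. Exposure 24 h, 37C. Substrate Luciferin-IPA 3uM final, 3 h. Detection One-Glo, 30 min RT.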

Assay [14] has the same target. Kind of assay: Human pregnane X receptor (PXR) activation by small molecules, qHTS assay (AID 1346985). Further: nearly all actives have a fitted effect of over 40% in size. Summed up:
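DPX-2 cells (HepG2 co-transfected with a PXR response element and a CYP3A4-promoter luciferase construct) were seeded at 2,000 per well, rested 5 hr at 37C, then exposed to DMSO-dissolved compounds for 24 hr. Activation was read as luciferase luminescence.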

Assay [15] is described as follows: qHTS assay to identify small molecule agonists of the progesterone receptor (PR) signaling pathway - cell viability counter screen (AID 1346799; calls by dose curve; further: nearly all actives have a fitted effect of over 45% in size). Summed up:
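Luminescence from CellTiter-Glo, added after the beta-lactamase FRET read in the same wells, gave cytotoxicity in PR-UAS-bla HEK293T cells treated with compounds for 16 hr at 37C.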

A short description of assay [16]: qHTS assay to identify small molecule antagonists of the TGF-beta/Smad signaling pathway - cell viability counter screen (AID 1346824). Further: nearly all actives have a fitted effect of over 50% in size. The essentials:
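SBE-bla HEK 293T cells, incubated overnight, then compound plus 0.25 ng/mL TGF-beta1 (stock added) for 5 hr at 37 C. Viability was read in the same wells by CellTiter-Glo luminescence after 30 min at room temperature.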

Assay [17] addresses Thyrotropin-releasing hormone receptor (Homo sapiens) (UniProt P34981). Kind of assay: qHTS assay to identify small molecule antagonists of the thyrotropin-releasing hormone receptor (TRHR) signaling pathway (AID 1346877; active means well fitted inhibition curve with a large enough effect in the repeat runs, not every such curve was filed as active; further: series mostly up to about 51 µM). Summed up: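 Screening used HEK293 cells engineered with TRHR, with a brief 5 min room-temperature compound exposure preceding addition of TRH to 1 nM. The read-out was kinetic calcium-dye fluorescence, concentration-response from 15 doses in triplicate.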

Assay [18] has the same target. Kind of assay: qHTS assay to identify small molecule agonists of the thyrotropin-releasing hormone receptor (TRHR) signaling pathway (AID 1346891; calls by dose curve; further: series mostly up to about 58 µM). Summed up: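 Intracellular calcium rise, read as fluorescence every second for 3 min, served as the agonist signal in dye-loaded HEK293 cells expressing TRHR; each compound ran at 15 concentrations in triplicate.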
A short description of assay [19]: Caspase-3/7 induction in HepG2 cells by small molecules, qHTS cell viability counter screen (AID 1346981). Further: nearly all actives have a fitted effect of over 30% in size. Further: potency means the concentration at half of the fitted maximal effect. On activity change, negative = cytotoxicity: series mostly up to about 92 µM. Summed up: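 Multiplexed with the caspase-3/7 assay: HepG2 cells, 16 hr compound treatment, CellTiter-Fluor viability detection by fluorescence.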
The target of assay [20] is Nuclear receptor subfamily 1 group I member 2 (Homo sapiens) (UniProt O75469). Kind of assay: Human pregnane X receptor (PXR) small molecule agonists, qHTS assay (AID 1346982). Further: nearly all actives have a fitted effect of over 35% in size. Further: potency means the concentration at half of the fitted maximal effect. Summed up: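 We seeded PXR-Luc HepG2 cells in assay medium containing 5% charcoal-stripped FBS, added compounds 5 hr later, incubated 24 hr, and read luminescence with ONE-Glo reagent.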

A number with no mark means an inactive call. Inconclusive results are not listed. The source made the active and inactive calls. Unless noted, the call rests on the fitted dose curve; in most records, active means well fitted curve in the direction sought with a large enough effect in the repeat runs; inconclusive means weak or mixed curves; inactive means no such curve, though single readings can be large; an effect the other way counts as inactive or inconclusive.
On the % scale 0 is the no-effect control and ±100 the full control effect.

Nuclear receptor subfamily 1 group I member 2 (Rattus norvegicus), sequence (Q9R1A7 whole entry, looked up): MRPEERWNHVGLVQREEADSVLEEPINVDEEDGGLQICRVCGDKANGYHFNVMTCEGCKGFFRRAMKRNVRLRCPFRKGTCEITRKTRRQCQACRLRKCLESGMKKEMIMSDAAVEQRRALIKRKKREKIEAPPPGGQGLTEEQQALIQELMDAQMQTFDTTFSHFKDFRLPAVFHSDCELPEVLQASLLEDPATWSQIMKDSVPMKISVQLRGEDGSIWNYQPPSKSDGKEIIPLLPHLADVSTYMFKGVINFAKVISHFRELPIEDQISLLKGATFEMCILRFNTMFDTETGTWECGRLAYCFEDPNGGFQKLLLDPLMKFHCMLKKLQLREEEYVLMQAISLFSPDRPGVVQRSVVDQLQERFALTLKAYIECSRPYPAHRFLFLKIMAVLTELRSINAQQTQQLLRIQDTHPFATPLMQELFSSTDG
Nuclear receptor subfamily 1 group I member 2 (Homo sapiens), sequence (O75469 whole entry, looked up): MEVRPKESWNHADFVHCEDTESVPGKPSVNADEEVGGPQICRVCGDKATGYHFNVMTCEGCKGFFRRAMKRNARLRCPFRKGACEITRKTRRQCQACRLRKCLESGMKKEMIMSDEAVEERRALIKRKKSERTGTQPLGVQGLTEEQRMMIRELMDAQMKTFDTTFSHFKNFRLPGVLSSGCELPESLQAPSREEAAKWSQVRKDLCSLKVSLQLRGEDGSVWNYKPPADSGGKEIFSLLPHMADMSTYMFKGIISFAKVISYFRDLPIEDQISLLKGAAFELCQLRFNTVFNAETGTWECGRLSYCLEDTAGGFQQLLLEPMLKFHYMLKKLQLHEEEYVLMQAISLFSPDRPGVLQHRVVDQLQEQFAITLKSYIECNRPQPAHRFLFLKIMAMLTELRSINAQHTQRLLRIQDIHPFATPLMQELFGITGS
Progesterone receptor (Homo sapiens), sequence (P06401 whole entry, looked up): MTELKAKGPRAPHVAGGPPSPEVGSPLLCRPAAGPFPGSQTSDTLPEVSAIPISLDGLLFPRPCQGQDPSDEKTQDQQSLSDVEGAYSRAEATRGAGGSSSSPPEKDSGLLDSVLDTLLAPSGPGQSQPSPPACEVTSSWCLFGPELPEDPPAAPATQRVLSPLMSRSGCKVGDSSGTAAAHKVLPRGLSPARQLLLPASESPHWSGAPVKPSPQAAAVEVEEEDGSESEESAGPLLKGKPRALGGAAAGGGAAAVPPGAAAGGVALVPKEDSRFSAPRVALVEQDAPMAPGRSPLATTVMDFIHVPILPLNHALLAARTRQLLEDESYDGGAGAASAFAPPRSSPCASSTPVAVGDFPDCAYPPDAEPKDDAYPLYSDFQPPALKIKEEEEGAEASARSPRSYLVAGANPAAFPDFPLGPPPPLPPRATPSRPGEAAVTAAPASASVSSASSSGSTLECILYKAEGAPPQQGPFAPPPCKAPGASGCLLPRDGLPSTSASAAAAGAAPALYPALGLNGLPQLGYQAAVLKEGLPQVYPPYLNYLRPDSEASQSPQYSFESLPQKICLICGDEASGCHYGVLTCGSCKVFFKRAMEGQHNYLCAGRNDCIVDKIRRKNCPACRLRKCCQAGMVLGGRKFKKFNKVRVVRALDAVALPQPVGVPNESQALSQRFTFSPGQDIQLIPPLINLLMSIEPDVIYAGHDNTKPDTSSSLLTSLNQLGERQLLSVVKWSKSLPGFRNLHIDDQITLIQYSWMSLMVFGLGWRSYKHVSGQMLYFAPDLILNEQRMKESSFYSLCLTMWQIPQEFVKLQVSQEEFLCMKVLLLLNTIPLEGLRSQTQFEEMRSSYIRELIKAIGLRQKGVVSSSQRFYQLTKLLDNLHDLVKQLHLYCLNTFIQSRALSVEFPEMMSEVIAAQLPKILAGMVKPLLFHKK
Thyrotropin receptor (Homo sapiens), sequence (P16473 whole entry, looked up): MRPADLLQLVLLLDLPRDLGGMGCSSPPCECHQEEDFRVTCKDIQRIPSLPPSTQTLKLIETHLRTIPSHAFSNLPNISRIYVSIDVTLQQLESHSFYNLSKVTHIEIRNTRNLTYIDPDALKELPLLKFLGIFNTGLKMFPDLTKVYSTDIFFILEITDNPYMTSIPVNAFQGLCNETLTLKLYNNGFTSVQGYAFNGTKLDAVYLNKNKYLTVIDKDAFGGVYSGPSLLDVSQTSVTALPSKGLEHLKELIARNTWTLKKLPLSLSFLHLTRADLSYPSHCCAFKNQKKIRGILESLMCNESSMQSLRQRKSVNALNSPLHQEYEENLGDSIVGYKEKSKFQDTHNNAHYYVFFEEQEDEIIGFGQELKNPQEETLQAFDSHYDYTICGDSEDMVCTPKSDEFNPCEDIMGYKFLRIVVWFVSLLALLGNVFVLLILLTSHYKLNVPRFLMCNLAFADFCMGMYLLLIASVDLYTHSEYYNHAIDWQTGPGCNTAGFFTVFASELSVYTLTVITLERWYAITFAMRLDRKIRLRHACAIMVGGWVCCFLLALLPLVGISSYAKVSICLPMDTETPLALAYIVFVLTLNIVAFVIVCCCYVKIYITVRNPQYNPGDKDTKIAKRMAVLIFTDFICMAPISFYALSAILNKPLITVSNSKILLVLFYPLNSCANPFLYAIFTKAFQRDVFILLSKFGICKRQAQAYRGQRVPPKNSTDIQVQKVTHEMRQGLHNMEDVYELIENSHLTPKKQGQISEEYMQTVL
Thyrotropin-releasing hormone receptor (Homo sapiens), sequence (P34981 whole entry, looked up): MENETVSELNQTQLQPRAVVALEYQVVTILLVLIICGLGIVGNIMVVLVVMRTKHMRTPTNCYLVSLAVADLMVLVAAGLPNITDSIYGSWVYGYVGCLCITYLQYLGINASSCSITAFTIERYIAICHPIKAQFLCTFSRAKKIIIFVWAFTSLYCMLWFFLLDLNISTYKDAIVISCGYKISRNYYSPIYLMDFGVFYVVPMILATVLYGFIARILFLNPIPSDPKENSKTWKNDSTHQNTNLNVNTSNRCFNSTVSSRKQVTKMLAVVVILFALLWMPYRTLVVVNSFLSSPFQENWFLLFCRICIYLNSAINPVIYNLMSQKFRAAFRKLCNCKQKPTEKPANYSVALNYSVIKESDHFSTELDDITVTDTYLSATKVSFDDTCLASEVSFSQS

Consider `Oc1cn2c(n1)Nc1ccc(Cl)c(Cl)c1C2`, for which the activity change, negative = inhibition was -0.393% [at 19 µM] in assay [1] and 2.35% [at 18.9 µM] in assay [4]. The activity change, negative = cytotoxicity in assay [2] was 5.64% [at 19 µM]; in assay [5], 6.36% [at 18.9 µM]; in [6], -0.153% [at 15.8 µM]; in [8], -3.42% [at 19 µM]; in [10] it was -2.03% [at 19 µM]. The activation is -0.586% [at 19 µM] in [3] and -0.288% [at 15.8 µM] in assay [7]. For the same molecule, the caspase activation in assay [9] is 0.135% [at 19 µM]. The caspase-3/7 activation in assay [11] was -0.902% [at 19 µM]. For the same molecule, the max activation in assay [12] is 0.479%. For the same molecule, the Potency result in assay [13] and in assay [14] was “inactive” each time.
`C=C(C)C(=O)OCCN(CC)CC`: the outcome in assay [1], in assay [16], in assay [6], in assay [7], in [17] and in assay [18] was inactive. The result in assay [11] was inactive. Also, the Potency result in assay [2], in assay [4], in assay [5], in assay [15], in [8] and in assay [9] was “inactive” throughout. Besides, the Potency result in assay [10] and in assay [19] was “inactive” each time.
Turning to `Cc1[nH]cnc1-c1ccc(Cl)cc1`, the call in assay [1], in assay [6], in [7], in assay [17], in assay [18] and in assay [11] was inactive. Moreover, the Potency result in [2], in [3], in assay [5], in [8], in [9] and in assay [10] was “inactive” in each case. In addition, in assay [19], the Potency result is “inactive”.
As to `CC(=O)Nc1ccc(S(=O)(=O)Nc2ccc([N+](=O)[O-])cc2)cc1`, the call in assay [1], in assay [16], in assay [6], in [7], in [17] and in assay [18] was inactive. Moreover, the molecule was classed as inactive in assay [11]. The Potency in [2] is 23.7 µM (active); in assay [19], 29.8 µM (active). The Potency entry in assay [3], in assay [4], in assay [15], in assay [9], in assay [20] and in assay [13] was “inactive” each time. In addition, the Potency entry in assay [14] was “inactive”. Moreover, in assay [12], the max activation is -3.2%.
Regarding `O=C(/N=N/C(=O)OCc1ccccc1)OCc1ccccc1`, the molecule was classed as inactive in [1], in assay [6], in assay [7], in assay [17] and in assay [18]. For the same molecule, the Potency result in assay [2], in assay [3], in [5], in [15], in [8] and in [9] was “inactive” each time. For the same molecule, the Potency result in [10] and in [19] was “inactive” in each case. For the same molecule, in [20], the Potency is 30.6 µM (active).
Take `CCCCOCCOC(=O)COc1nc(Cl)c(Cl)cc1Cl`: the molecule was classed as inactive in assay [1], in [16], in assay [6], in assay [7], in assay [17] and in assay [11]. The Potency result in [2], in assay [3], in assay [4], in assay [5], in assay [8] and in [9] was “inactive” in each case. Moreover, the Potency result in assay [10] and in assay [19] was “inactive” in each case.
In the case of `CCOC(=O)CC(=O)c1ccccc1`, the outcome in assay [1], in assay [6], in assay [7], in assay [17], in assay [18] and in assay [11] was inactive. Besides, the Potency entry in assay [2], in [3], in assay [15], in assay [8], in assay [9] and in assay [10] was “inactive” each time. Further, in assay [20], the Potency was 68.6 µM (active).
For the molecule `CC(=C(CCOC(=O)C(C)C)SSC(CCOC(=O)C(C)C)=C(C)N(C=O)Cc1cnc(C)nc1N)N(C=O)Cc1cnc(C)nc1N`, the molecule was classed as inactive in [1], in [16], in assay [6], in assay [7], in assay [17] and in assay [18]. For the same molecule, the Potency entry in assay [2], in [3], in assay [4], in assay [5], in assay [8] and in assay [9] was “inactive” throughout. For the same molecule, the Potency entry in [10], in assay [19], in [20], in assay [13] and in assay [14] was “inactive” throughout. In assay [12], the max activation was -2.83%.
